Compound activity (PubChem BioAssay)
The sample as a whole holds a higher share of hits than the screen did.
Dicer inh: inhibitors of human Dicer processing of pre-microRNA; cat-ELCCA pre-miR-21 Dicer processing, chemiluminescence; hits give high values; Q9UPY3; AID 1347074; 47,000 compounds, 6% hits; z-score at 25 µM; in the data active = z-score above about 3, passing the limit was not always enough;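 also: higher signal means more uncleaved substrate so more Dicer inhibition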
A number is an active result; n = inactive.

SMILES	Dicer inh
O=C(Oc1c(Br)cc(C(F)(F)F)cc1[N+](=O)[O-])c1ccccc1Cl	n
CC(C)c1ccc(C(=O)CC2(O)C(=O)N(C)c3ccccc32)cc1 (centres undefined)	n
Cc1ccc(C(=O)Nc2cc(C#N)c3sc4ccccc4n3c2=O)cc1	4.8
COc1ccc(OC)c([N+](=O)[O-])c1N1CCOCC1	n
Cc1ccc(/C=C/c2noc(-c3ccccc3O)n2)o1	n
Cc1nc(C)c(-c2ccnc(-c3ccc(C(F)(F)F)cc3)n2)o1	n
O=C(Nc1ccc2oc(-c3cccc4ccccc34)nc2c1)c1ccc([N+](=O)[O-])o1	n
O=C(Oc1ccc2c(=O)c(-c3ccc(Cl)cc3)c(C(F)(F)F)oc2c1)N1CCOCC1	4
Cc1ccc([N+](=O)[O-])c(C)c1Nc1ccccc1C(=O)O	n
COCc1cc(=O)oc2cc(NS(C)(=O)=O)ccc12	n
CCNc1[nH]c(=S)nc2sc3c(c12)CCC(C)C3 (centres undefined)	n
CCCCn1c(=O)oc2ccc(C)cc21	3.6
CC(C)(C)c1ccc(C(=O)Nc2nc3ccsc3c(=O)s2)cc1	n
COc1cccc(-c2cc(-c3ccc(C)o3)c(C#N)c(N)n2)c1	n
COC(=O)c1sccc1Oc1ccc(C(F)(F)F)cc1NS(=O)(=O)c1cccc(Cl)c1C	n
COc1ccc(-c2nnc3c4cnn(-c5ccccc5)c4ncn23)cc1	n
Cc1c(-c2cc(NS(=O)(=O)c3ccccc3Cl)n(C)n2)sc2ccc(Cl)cc12	n
CC(=O)OCCNc1cc(Cl)c2noc3c2c1C(=O)c1ccccc1-3	3.2
O=C1NC(=S)NC(=O)C1=Cc1c(O)[nH]c(=S)[nH]c1=O	n
COc1ccc(NS(=O)(=O)c2ccc(F)cc2)cc1OC1CCCC1	n
COCCCNC(=O)Cn1cnc2c1c(=O)n(C)c(=O)n2C	n
Cn1nccc1NC(=O)CC1(CC(=O)O)CCCCC1	n
OC(COc1ccc2oc3c(c2c1)CCCC3)CN1CCN(c2ccccc2)CC1 (centres undefined)	3.12
Cc1cc(C)c(S(=O)(=O)Nc2ccc(Br)c3cccnc23)c(C)c1	n
CSc1nccc(-c2ccc(S(=O)(=O)N3CCCCC3)s2)n1	n
SMILES	Dicer inh
Cc1nn(S(=O)(=O)c2ccc(-c3cc(C(F)(F)F)n(C)n3)s2)c(C)c1Br	n
O=C(O)c1ccc(N2C(=O)C3CCCCC3C2=O)cc1 (centres undefined)	n
O=c1oc2c(-c3ccccc3F)cc(O)cc2s1	n
CCOC(=O)C1=C(C)Nc2nc3ccccc3n2C1c1ccccc1F (centres undefined)	n
COC(=O)c1c(NC(=O)c2nc3ncccn3n2)sc2c1CCCCC2	n
CCOC(=O)N1CCc2c(sc3c2C(=O)NC(c2ccc(OCC)cc2)N3)C1 (centres undefined)	n
Cc1cn2c3ccccc3nc2n1CCCO	n
Cc1ccccc1C1=NC(C(F)(F)F)(C(F)(F)F)N=C(N2CCOCC2)O1	n
COC(=O)c1cc(-c2cc(OC)ccc2OC)no1	n
CCSc1nc(N)c(Br)c(=O)[nH]1	n
CCOC(=O)N1CCc2c(sc3c2C(=O)NC(c2cccc(Br)c2)N3)C1 (centres undefined)	n
O=C(COC(=O)c1cc2ccccc2cc1OC(=O)c1ccc(Cl)cc1)c1ccc(Cl)cc1	n
O=C(Nc1nc2c(s1)CCc1ccccc1-2)c1ccc(F)c(Cl)c1	3.7
COc1ccc(/C=C/c2nc(-c3ccc(C)cc3)no2)cc1OC	3.76
C/C(=N\NC(=O)c1ccc(Cl)cc1)c1ccccc1O	33
NNC(=O)c1[nH]c2ccc([N+](=O)[O-])cc2c1-c1ccccc1	n
COC(=O)c1cc(-c2ccc(S(=O)(=O)N3CCN(c4ccccc4)CC3)cc2)c(C(F)(F)F)s1	n
CC1(C)NC(C(=O)O)C(C)(C)S1 (centres undefined)	n
COc1ccc(OCc2nc3ccccc3[nH]2)cc1	n
COc1ccc(C2SCCN2S(=O)(=O)c2cccc(C)c2)cc1OC (centres undefined)	n
CCOC(=O)N1CCN(S(=O)(=O)c2ccc(Cl)cc2)CC1	n
CCN(CC)C(=O)Oc1ccc(Br)cc1C(=O)Nc1cc(Cl)cc(Cl)c1	n
COc1ccc(OC)c(C2C(C(=O)OC3CCCCC3)=C(C)NC3=C2C(=O)CCC3)c1 (centres undefined)	n
COc1ccc(-c2nc(C#N)c(NCc3ccco3)o2)cc1	n
Cc1cc(C(=O)NC2(O)C(=O)c3ccccc3C2=O)n(C)n1	n
CN1CCc2c(sc3c2C(=O)NC(c2ccc(O)c(O)c2)N3)C1 (centres undefined)	n
